Active and inactive are the calls of the source. Rule for the calls: active = hit-call score of the fitted dose curve at least 0.9, where 1 is the maximum; inactive = score below 0.9.
Each compound was assayed on Early growth response protein 1 (EGR1) transcription factor, EGR1 (gene 1958) (assay: LTEA_HepaRG_EGR1: Life Technologies and Expression Analysis (LTEA) Assay for Early growth response protein 1 (EGR1) transcription factor using HepaRG (AID 2283490)). Conditions: mRNA level, 48 h; actives raise or lower the signal.
Protocol: LTEA_HepaRG is a cell based, multiplexed-readout assay that uses HepaRG, a human liver cell line, with measurements taken at 48 hours after chemical dosing on a 96-well plate.LTEA_HepaRG_EGR1 is one of 102 assay component(s) measured in the LTEA HepaRG cell culture assay. It is a marker of Cell proliferation, survival, death.Data from the assay component LTEA_HepaRG_EGR1 was analyzed into 1 endpoint. This assay endpoint, LTEA_HepaRG_EGR1, was analyzed with bidirectional fitting relative to DMSO as the negative control and baseline of activity. Using a type of inducible reporter, measures of mRNA induction for gain or loss-of-signal activity can be used to understand regulation of transcription factor activity. To generalize the intended target to other relatable targets, this assay endpoint is annotated to the dna binding intended target family, where the subfamily is zinc finger.
A total of 1060 chemcials from the ToxCast library were tested in eight-point concentration-response experiments. Cell culture and cytotoxicity assays were conducted at Thermo Fisher Scientific's Custom Services facility (Madison, WI). A single lot of human HepaRG cells (Thermo Fisher Scientific, Frederick, MD) was used for the cell culture experiments. 96-well format collagen type I coated plates of human HepaRG cells were prepared using established methods. Briefly, cryopreserved HepaRG cells were thawed, plated at a density of approximately 100,000 cells/well in HepaRG Thaw, Plate, and General Purpose media (HPRG770, Thermo Fisher Scientific), and incubated for 48 hours. 0.5% DMSO was selected as vehicle control to balance the requisite need of DMSO in HepaRG cultures to maintain differentiation (for example, baseline metabolism, proportions of hepatocytes vs. cholangiocytes), while enabling further hepatic receptor pathway activation (for example, PXR and CAR) in response to chemical exposure. 48 hours after plating, the culture medium was replaced with HepaRG Serum-Free Incudtion Media. Cells were exposed to each test chemical in duplicate and maintained in CO2 incubators for another 48 hours. Chemical plates were thawed to room temperature and 200x concentrations of treatment groups were prepared. 8-point conentration-reponse curves were made with the highest exposure at 100 uM, followed by half-log dilutions, all in 0.5% DMSO. Each test plate contained variouse controls, induction positive controls (1mM phenobarbital), cytotoxicity positive controls ([…] aflatoxin B1), vehicle controls (0.5% DMSO), and total lysis controls (0.5% DMSO). Cell morphology images were taken using an Essen IncuCyte FLR automated microscope, with six 96-well plates imaged in about 24 minutes. Images were captured and exported and JPEG files. Spent culture media was transfered to black-well plates for the LDH assay, and remaining media was sorted at -80 C for later use. Cells were treated with RLT buffer and frozen until shipped for gene expression analysis. Total RNA was isolated from the cell suspension in 75 uL of Buffer RLT (Qiagen, Germantown, MD 20874) by Quintiles/Expression Analysis (Durham, NC) using a custom isolation procedure. Total RNA from each plate well was transferred to a preamplification plate. Fluidigm's 96.96 Dynamic ArrayTM (Fluidigm, Amsterdam, the Netherlands) technology was used for gene expression analyses by quantitative reverse transcription polymerase chain reaction (qRT-PCR, performed by Quintiles/Expression Analysis, Durham, NC)89. Standard TaqManTM Assays (Applied Biosystems/ThermoFisher Scientific, Foster City, CA) were used to assess the expression of 93 genes selected based on their selectivity and sensitivity to important hepatic receptors known to be modulated by environmental chemicals; importance in human hepatocyte functionality; and hepatotoxicity. […]

Question: Which AC50 does the source give for `CCc1ccc(CCOc2ccc(CC3SC(=O)NC3=O)cc2)nc1` (stereo not given) here?
Answer: 15.1 µM (active)

Question: Which outcome does the source give for `CC(C)(C)c1cc(C(C)(C)C)c(O)c(C(C)(C)C)c1` here?
Answer: inactive

Question: With `O=c1c(-c2ccc(O)cc2)coc2cc(O)ccc12` as the compound, how does the outcome read?
Answer: inactive

Question: With `C#C[C@]1(O)CC[C@H]2[C@@H]3CCC4=CC(=O)CC[C@@H]4[C@H]3CC[C@@]21C` as the compound, how does the outcome read?
Answer: inactive

Question: Which AC50 does the source give for `CC(=O)NC1(c2cccc(F)c2)CCN(CC[C@@]2(c3ccc(Cl)c(Cl)c3)CN(c3ccccc3)C(=O)CO2)CC1` here?
Answer: 72.4 µM (active)

Question: For `Cc1oc(-c2ccccc2)nc1CCOc1ccc(C[C@H](Nc2ccccc2C(=O)c2ccccc2)C(=O)O)cc1`, which AC50 is on record?
Answer: 87.9 µM (active)

Question: `CCCCCCCCCCCCc1ccccc1S(=O)(=O)O` was tested. Which outcome did it give?
Answer: inactive

Question: `CCCCCCCCCCCCCCCS(=O)(=O)Oc1ccccc1` was tested. Which outcome did it give?
Answer: inactive

Question: How did the outcome turn out when `Oc1cc2ccccc2c2ccccc12` was run?
Answer: inactive

Question: For `OC1CCC(C2CCCCC2)CC1` (stereo not given), which outcome is on record?
Answer: inactive

Question: Which AC50 does the source give for `CCN(CC)CCNc1ccc(CNC=O)c2sc3ccc(OC)cc3c(=O)c12` here?
Answer: 88.2 µM (active)

Question: `CCC(C)(C)C1CCC(O)CC1` (stereo not given) was tested. Which outcome did it give?
Answer: inactive

Question: `CC(C)(C)c1cccc(C(C)(C)C)c1O` was tested. Which outcome did it give?
Answer: inactive

Question: How did the AC50 turn out when `CC[C@H](c1ccc(O)cc1)[C@@H](CC)c1ccc(O)cc1` was run?
Answer: 78.7 µM (active)

Question: How did the outcome turn out when `OCCC(F)(F)C(F)(F)C(F)(F)C(F)(F)C(F)(F)C(F)(F)C(F)(F)C(F)(F)F` was run?
Answer: inactive

Question: Which outcome does the source give for `CC(C)(C)CC(C)(C)c1ccc(O)c(-n2nc3ccccc3n2)c1` here?
Answer: inactive

Question: Which outcome does the source give for `C=C(C)C(=O)OCCC(F)(F)C(F)(F)C(F)(F)C(F)(F)C(F)(F)C(F)(F)F` here?
Answer: inactive

Question: With `CCC(=C(c1ccc(O)cc1)c1ccc(OCCN(C)C)cc1)c1ccccc1` as the compound, how does the AC50 read?
Answer: 76.5 µM (active)

Question: How did the outcome turn out when `CCCCCCCCCCCCN1CCCC1=O` was run?
Answer: inactive

Question: How did the outcome turn out when `Cc1cc(CCN2CCN(c3nsc4ccccc34)CC2)cc2c1NC(=O)CC2(C)C` was run?
Answer: inactive

Question: Which outcome does the source give for `O=C(OCCOCCOC(=O)c1ccccc1)c1ccccc1` here?
Answer: inactive

Question: With `N#C[C@@H]1CC(F)(F)CN1C(=O)CNC1CC2CCC(C1)N2c1ncccn1` (stereo not given in full) as the compound, how does the outcome read?
Answer: inactive

Question: Which outcome does the source give for `COc1ccc([N+](=O)[O-])cc1N` here?
Answer: inactive

Question: With `CCCCCCCCOC(=O)CCCCCCCCC(=O)OCCCCCCCC` as the compound, how does the outcome read?
Answer: inactive

Question: How did the outcome turn out when `c1ccc2c(c1)Cc1ccccc1-2` was run?
Answer: inactive

Question: Which outcome does the source give for `CC(=O)CC(C)(C)O` here?
Answer: inactive

Question: Which AC50 does the source give for `CN1CCN(c2ccccc2/C=C2\SCCN(c3ccc(Cl)c(Cl)c3)C2=O)CC1` here?
Answer: 83 µM (active)

Question: Which outcome does the source give for `Cc1cc(C)c(O)c(C)c1` here?
Answer: inactive

Question: How did the outcome turn out when `ClC1=C(Cl)C(Cl)(Cl)C(Cl)=C1Cl` was run?
Answer: inactive

Question: With `CC[C@H](C)[C@@H](C(=O)O)n1sc2ccccc2c1=O` as the compound, how does the outcome read?
Answer: inactive

Question: Which AC50 does the source give for `CC#C[C@]1(O)CC[C@H]2[C@@H]3CCC4=CC(=O)CCC4=C3[C@@H](c3ccc(N(C)C)cc3)C[C@@]21C` here?
Answer: 8.69 µM (active)

Question: `NC(=O)N(O)[C@@H]1C=C[C@H](Oc2cccc(Oc3ccc(F)cc3)c2)C1` was tested. Which AC50 did it give?
Answer: 12.7 µM (active)

Question: `NC(=O)N1C(=O)C(C(=O)c2cc(Cl)cs2)c2cc(F)c(Cl)cc21` (stereo not given) was tested. Which AC50 did it give?
Answer: 79.3 µM (active)

Question: With `CN1CCC[C@H]1c1cccnc1` as the compound, how does the outcome read?
Answer: inactive

Question: For `CCCCC(CC)COC(=O)CCCCC(=O)OCc1ccccc1` (stereo not given), which outcome is on record?
Answer: inactive

Question: How did the outcome turn out when `COCC(C)OCC(C)O` (stereo not given) was run?
Answer: inactive

Question: Which outcome does the source give for `OC1CCCCC1` here?
Answer: inactive

Question: Which outcome does the source give for `CCCCCCCCC(=O)O` here?
Answer: inactive

Question: `CC(O)CO` (stereo not given) was tested. Which outcome did it give?
Answer: inactive

Question: How did the outcome turn out when `CCCOC(=O)c1ccc(O)cc1` was run?
Answer: inactive

From PubChem BioAssay (EPA / NIEHS)
